FLuc counter: qHTS profiling assay for firefly luciferase inhibitor/activator using purifed enzyme and Km concentrations of substrates (counterscreen for miR-21 project). Luciferin 4-monooxygenase (Photinus pyralis), P08659. purified FLuc, Km substrates, luminescence inhibition. Potency, µM (titrated, usually from 57.5 µM), inactives show at the highest dose activity change, negative = inhibition, hits mostly inhibitors. 360,000 tested, 6.9% active. AID 588342, 2011;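 further: plate controls were vehicle for no effect and reference inhibitor for full effect; nearly all actives have a fitted effect of over 55% in size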
Target sequence (P08659 whole entry, looked up): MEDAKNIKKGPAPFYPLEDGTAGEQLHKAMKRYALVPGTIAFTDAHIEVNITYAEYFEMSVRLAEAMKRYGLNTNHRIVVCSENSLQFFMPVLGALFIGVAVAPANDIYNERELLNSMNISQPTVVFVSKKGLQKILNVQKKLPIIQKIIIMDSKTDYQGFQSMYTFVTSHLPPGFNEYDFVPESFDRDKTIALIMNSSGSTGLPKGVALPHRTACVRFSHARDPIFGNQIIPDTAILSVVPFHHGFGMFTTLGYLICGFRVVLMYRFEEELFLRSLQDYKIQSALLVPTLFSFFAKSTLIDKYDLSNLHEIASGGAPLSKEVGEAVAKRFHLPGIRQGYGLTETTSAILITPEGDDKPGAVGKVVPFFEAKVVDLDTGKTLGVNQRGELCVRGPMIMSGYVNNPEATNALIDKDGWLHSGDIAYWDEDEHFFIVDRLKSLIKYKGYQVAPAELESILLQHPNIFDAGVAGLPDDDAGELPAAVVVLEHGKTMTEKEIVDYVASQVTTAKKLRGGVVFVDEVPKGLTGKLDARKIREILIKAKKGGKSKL
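Purified P. pyralis luciferase, 10 nM final, with Km-level 10 uM D-luciferin and 10 uM ATP in 50 mM Tris acetate pH 7.5, 10 mM Mg acetate, 0.01% Tween-20, 0.05% BSA; 6-point qHTS titration about 60 µM downward; luminescence read.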
Rab9 prom act: qHTS Assay for Rab9 Promoter Activators; 320,000 tested, 2.8% active; Potency, µM (highest dose often 9.22 µM), for the others: at the highest dose activation, negative = inhibition, hits mostly activators; Huh7 Rab9 promoter-luciferase reporter, luminescence, 24 h; further: % of control where 0% means no effect; nearly all actives have a fitted effect of over 60% in size
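Using Huh7 cells stably transfected with Rab9 promoter–luciferase, compounds were incubated 24 h at 37 °C, 5% CO2; luciferase luminescence was read 10 min after reagent addition.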
KinaseGlo FLuc: Counterscreen for Luciferase (Kinase-Glo TM) Inhibition | Luciferin 4-monooxygenase (Photuris pensylvanica), Q27757 | Kinase-Glo luciferase, ATP luminescence, 8 min | Potency, µM (titrated, usually from 38.3 µM), for the others: at the top dose activity change, negative = inhibition, usual class: inhibitors | 200,000 tested, 0.28% active; further: on the % scale 0 is the no-effect control and ±100 the full control effect; nearly all actives have a fitted effect of over 60% in size
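Substrate mix (final 50 mM imidazole pH 7.2, 50 mM KCl, 7 mM MgCl2, 10 uM ATP, 0.01% Tween 20, 0.05% BSA) plus pin-tool compound, then Kinase-Glo detection mix; 8 min ambient, luminescence read.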
SMN2 splice up: qHTS Assay for Enhancers of SMN2 Splice Variant Expression; HEK293 SMN2-luciferase splicing reporter, luminescence, 30-36 h; Potency, µM (series often up to 46.1 µM), without a hit: at the highest dose activity change, positive = activation, most hits filed as activators; 210,000 tested, 2.8% active; AID 1458, 2008; further: % of control where 0% means no effect; nearly all actives have a fitted effect of over 55% in size
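HEK293 cells carry an SMN2 […]–luciferase reporter in which exon 7 inclusion puts luciferase in frame. Cells were plated 10-12 h before compound addition, then incubated 30-36 h at 37C. ONE-Glo luminescence was read; sodium butyrate at 4.5 mM final served as control.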
NPC1 prom act: qHTS Assay for NPC1 Promoter Activators; Huh7 NPC1 promoter luciferase reporter, 24 h; Potency, µM (series often up to 9.22 µM), inactives show top-dose activation, hits mostly activators; 320,000 tested, 2.4% active; AID 485313, 2010; further: % of control where 0% means no effect; nearly all actives have a fitted effect of over 60% in size
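Readout is luciferase luminescence, reflecting NPC1 promoter activation in stably transfected Huh7 cells after 24 h compound exposure at 37 °C in reduced-serum medium with 10% FBS.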
ELG1 genotox: qHTS screen for small molecules that induce genotoxicity in human embryonic kidney (HEK293T) cells expressing luciferase-tagged ELG1 | HEK293T ELG1-luciferase reporter, luminescence, 16 h | Potency, µM (highest dose often 46 µM), without a hit: top-dose activity change, positive = activation, hits mostly activators | 330,000 tested, 1.3% active | AID 504466, 2011; further: % of control where 0% means no effect; nearly all actives have a fitted effect of over 60% in size
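Quantitative HTS format in 1536-well plates. HEK293T ELG1-luciferase reporter cells receive test compound and are incubated 16 hr at 37 °C, 5% CO2; ONE-Glo added, 30 min room temperature, then luminescence read.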
Starred values were filed as active, the others as inactive; ? = inconclusive; . = no result given; [ ] = another dose, or the depositor's remark. An excerpt weighted towards active compounds, which were near 7.5% of everything screened. The call rests on the fitted dose curve; in most records, active means well fitted curve in the direction sought with a large enough effect; inconclusive means small, poorly fitted or top-dose-only effect, or another doubt; inactive means no such curve, though single readings can be large; an effect the other way counts as inactive or inconclusive. Potency means the concentration at half of the fitted maximal effect.

SMILES	FLuc counter	Rab9 prom act	KinaseGlo FLuc	SMN2 splice up	NPC1 prom act	ELG1 genotox
CCOc1ccc2oc(C(=O)NNC(=O)c3ccccc3O)c(C)c2c1	10.7µM*	16.2%	.	.	20.7%	?
O=S(=O)(Nc1cccc(-c2ccc3nncn3n2)c1)c1cccs1	-7.9%	3.4%	0.1%	?	-1.5%	?
Cc1nnc2ccc(-c3cccc(NS(=O)(=O)c4cc(F)ccc4F)c3)nn12	0.1%	0.7%	.	.	-13.0%	2.0%
c1ccc(-n2cnnc2SCc2cn3ccsc3n2)cc1	2.7%	-7.0%	-1.3%	-4.9%	-7.7%	1.0%
Cc1ccc2nc(SCC(=O)Nc3ncccn3)[nH]c2c1	-15.8%	14.8%	.	.	-0.8%	0.5%
CC1=NN(c2nc(-c3ccc(C)cc3)cs2)C(=O)C1N=Nc1ccccc1O (stereo not drawn)	10.7µM*	-52.3%	-1.7%	.	-37.7%	-8.5%
Cc1cc(C)c(C#N)c(SCc2ccc(C(=O)O)cc2)n1	-1.9%	-3.5%	.	.	7.8%	-0.4%
OCCN(/C=N/c1nc(-c2ccc(Br)cc2)cs1)CCO	19µM*	?	-2.4%	13.6%	?	20.6µM*
CCc1ccc(NC(=O)CSc2nnc(-c3nonc3NC(C)=O)n2-c2ccccc2)cc1	-12.1%	.	.	.	.	.
COc1ccc(NC(=O)Nc2nnc(C(C)C)s2)cc1	21.3µM*	?	-1.9%	26.2%	3.55µM*	?
COc1cccc(/C=N/NC(=O)CCc2ccccc2)c1	10.7µM*	1.3%	-1.0%	-3.8%	0.6%	3.2%
O=C(COC(=O)COc1ccc(Cl)cc1)NCc1cccs1	1.9%	0.8%	4.1%	28.0%	-0.7%	0.3%
COc1cc(/C=C2\SC(=S)N(NS(=O)(=O)c3ccc(C)cc3)C2=O)ccc1O	21.3µM*	-9.6%	.	.	-2.9%	0.2%
CCOC(=O)C1CCCN(C2=NC(=O)/C(=C/c3ccc(OC)cc3)S2)C1 (stereo not drawn)	-10.8%	1.6%	.	.	-1.2%	-0.4%
Clc1ccc(C[n+]2csc3ccccc32)cc1	6.75µM*	-7.2%	-3.7%	-2.5%	-0.3%	0.4%
Cc1ccnc(NC(=O)c2c(O)c3ccccc3n(C)c2=O)c1	3.01µM*	3.98µM*	-3.2%	12.6µM*	3.55µM*	?
COc1ccc(OCC(=O)NNC(=S)NC(=O)c2ccc(Br)o2)cc1	?	-0.7%[1.84 µM]	.	.	-0.3%	-1.6%
Cc1cc(N2CCCCC2)n2ncc(-c3ccccc3)c2n1	0.269µM*	0.316µM*	-3.9%	3.6%	0.447µM*	?
O=C(c1ccccc1)c1cnc(Nc2ccccc2Cl)s1	1.9µM*	1.26µM*	-7.1%	20µM*	1µM*	?
CC(=O)N1CCN(c2ccc(Nc3ncnc4c3oc3ccccc34)cc2)CC1	23.9µM*	12.6%	-4.1%	-43.1%	18.5%	-10.1%
CN(C)c1ccc(C2C3CCCc4ccccc4C3=NN2C)cc1 (stereo not drawn)	19µM*	3.16µM*	.	.	?	9.0%
O=C(NC1CC2CCCC(C1)N2C(=O)NC1CCCCC1)c1ccc(F)cc1 (stereo not drawn)	5.7%	-2.6%	.	.	2.7%	0.8%
Cc1csc2ncc(C(=O)Nc3ccccc3F)c(=O)n12	?	?	-3.5%	12.6µM*	?	11.6µM*
Cc1ccc(C(=O)NCCC(=O)Nc2ccccc2C)cc1	-3.0%	-0.3%	.	.	0.7%	1.0%
Cc1nc(NC(=O)C2CC2)sc1C(=O)Nc1ccccc1Cl	?	2.51µM*	.	.	3.55µM*	13.3%
SMILES	FLuc counter	Rab9 prom act	KinaseGlo FLuc	SMN2 splice up	NPC1 prom act	ELG1 genotox
COc1ccc(C(=O)Nc2nnc(SCc3cc(=O)c4cccc(F)c4[nH]3)s2)cc1	21.3µM*	.	.	.	.	.
Cc1cccc2c1ncc1c(=O)n(-c3ccccc3)[nH]c12	4.26µM*	2.24µM*	.	.	3.16µM*	?
Cn1c(=O)cc(OCCCC(=O)NCc2ccco2)c2ccccc21	-2.2%	-4.0%	-3.3%	10µM*	-7.9%	18.4µM*
COc1ccc(/C=N/NC(=O)c2cc3cc(OC)c(OC)cc3[nH]2)cc1	?	0.3%	.	.	-1.9%	1.3%
COc1cccc(Cn2c(C3CC3)nc3ccc(NC(=O)c4ccco4)cc3c2=O)c1	-13.1%	-3.0%	0.6%	-20.1%	2.3%	-5.0%
COC(=O)c1sccc1NC(=O)Nc1ccc(OC)cc1	1.69µM*	20.3%	.	.	17.8%	?
Cc1cc(C)nc(NC(=O)c2ccc3c(c2)OCO3)c1	16.9µM*	17.2%	?	6.6%	18.4%	14.5%
COc1ccc(OC)c(C2CC(=O)Nc3cc(OC)c(OC)c(OC)c32)c1 (stereo not drawn)	7.2%	-4.8%	-3.6%	?	-0.3%	18.4µM*
Cc1ccc(NC(=O)Nc2ccc3c(c2)OCO3)nc1	6.75µM*	2.51µM*	-2.9%	12.6µM*	3.16µM*	?
CCc1ccccc1NC(=O)CCc1c(C)nc(SC)nc1C	0.7%	-4.2%	.	.	-2.4%	-7.4%
C=CCn1c(C)cc(C(=O)CSc2nc3ccccc3o2)c1C	1.9µM*	?	1.1%	?	0.631µM*	1.64µM*
CCc1nc(Nc2ccc(N3CCN(C(C)=O)CC3)cc2)c2oc3ccccc3c2n1	?	-2.5%	.	.	5.0%	-31.2%
CCOC(=O)c1nn(-c2ccc(C)cc2)cc1O	7.57µM*	?	-19.4%	?	4.47µM*	3.16µM*
CC(=O)Nc1ccccc1C(=O)C(=O)Nc1cccc(C(=O)NCc2ccccc2)c1	3.5%	14.3%	3.0%	-4.6%	-0.9%	-1.3%
Cc1ccc(CNC(=O)NC23CC4CC(CC(C4)C2)C3)cc1	-0.7%	-3.5%	-0.3%	-20.5%	-0.9%	-1.7%
CCn1c(/C(C#N)=N/O)nc2ccccc21	0.2%	0.7%	-0.8%	-46.4%	0.1%	-3.6%
C=C1c2ccccc2S(=O)(=O)N(Cc2ccccc2)C1COCc1ccccc1 (stereo not drawn)	-3.3%	-1.2%	.	.	-0.5%	-1.6%
N/C(=N\OC(=O)c1ccc(Br)cc1)c1ccncc1	4.78µM*	?	-20.3%	?	?	?
CCOC(=O)c1ccc(NC(=O)CSc2nc3sc(C(=O)O)c(C)c3c(=O)[nH]2)cc1	16.9µM*	?	1.0%	-0.7%	-3.1%	2.9%
O=C(O)c1ccc2c(c1)OCCCO2	-0.9%	-0.5%	.	.	-0.4%	0.0%
N/C(Cn1cncn1)=N\OC(=O)c1ccc(Cl)cc1	4.0%	1.9%	-1.3%	-1.7%	-2.7%	4.0%
CCOC(=O)c1ccccc1NC(=O)Cn1ccn2nc(-c3ccc(OCC)cc3)cc2c1=O	-12.1%	.	.	.	.	.
Cc1ccc(/C=N/NC(=O)C[n+]2ccccc2)s1	-1.4%	2.3%	.	.	-0.3%	6.9%
COc1cc(/C=C(\CCC(=O)O)c2nc3ccccc3s2)ccc1OCC(=O)Nc1c(Cl)cccc1Cl	.	.	.	.	.	-1.2%

Compound activity deposited in PubChem by National Center for Advancing Translational Sciences (NCATS).
